PubChem BioAssay (NCI)
This is part of a sample that, as a whole, favours compounds with a hit. Of some 83,000 tested, about 20% had one in any assay.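 Cell lines were cultured in 96-well plates, exposed to a single compound concentration, and assessed for percent growth 48 hours later.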 Calls of active or inactive are those of the source. The calls were made as follows: active = growth percent below 10; inactive = the rest.

Columns and labels:
Assay in all cases: NCI-60 one-dose screen, 48 h (100 = growth as untreated, 0 = no growth, -100 = all killed)
Conditions in all cases: 10 µM unless noted
SR leukemia = system: SR leukemia
RPMI-8226 leukemia = system: RPMI-8226 leukemia
OVCAR-8 ovarian = system: OVCAR-8 ovarian
OVCAR-5 ovarian = system: OVCAR-5 ovarian
OVCAR-4 ovarian = system: OVCAR-4 ovarian
SK-OV-3 ovarian = system: SK-OV-3 ovarian
IGROV1 ovarian = system: IGROV1 ovarian
OVCAR-3 ovarian = system: OVCAR-3 ovarian
HS 578T breast = system: HS 578T breast
NCI/ADR-RES ovarian = system: NCI/ADR-RES ovarian
T-47D breast = system: T-47D breast
BT-549 breast = system: BT-549 breast
MDA-MB-435 melanoma = system: MDA-MB-435 melanoma
SW-620 colon = system: SW-620 colon
MCF7 breast = system: MCF7 breast
HCT-116 colon = system: HCT-116 colon
HCC-2998 colon = system: HCC-2998 colon
KM12 colon = system: KM12 colon

Measured: growth

CN1CCN(Cc2ccc(NC(=O)c3cncc(C#Cc4c(N)ncc5cc(F)ccc45)c3)cc2C(F)(F)F)CC1
inactive: OVCAR-8 ovarian 28% | OVCAR-5 ovarian 43.7% | OVCAR-4 ovarian 54.4% | SK-OV-3 ovarian 82.6% | IGROV1 ovarian 15.1% | OVCAR-3 ovarian 76.3% | HS 578T breast 31.8% | NCI/ADR-RES ovarian 10.3% | T-47D breast 77% | BT-549 breast 56.6% | MDA-MB-435 melanoma 26.4% | HCC-2998 colon 51.4%
active: SR leukemia 0.501% | RPMI-8226 leukemia -14% | SW-620 colon -53.1% | MCF7 breast -75.9% | HCT-116 colon -78.7% | KM12 colon 5.8%

O=C1Nc2ccccc2/C1=C/c1cccn1CCCCCCn1c2ccccc2c(=O)c2ccccc21
inactive: SR leukemia 80.8% | RPMI-8226 leukemia 25.3% | OVCAR-8 ovarian 47.5% | OVCAR-5 ovarian 82.2% | OVCAR-4 ovarian 53.8% | SK-OV-3 ovarian 87.2% | IGROV1 ovarian 88% | OVCAR-3 ovarian 64.9% | HS 578T breast 96.3% | NCI/ADR-RES ovarian 71.8% | BT-549 breast 63.5% | MDA-MB-435 melanoma 96.7% | SW-620 colon 102% | HCT-116 colon 70.4% | HCC-2998 colon 42.8% | KM12 colon 12.8%
active: T-47D breast -3% | MCF7 breast 1.03%

O=C1C(Nc2ccc(Br)cc2)=C(I)C(=O)c2ncccc21
active: SR leukemia 4.58% | RPMI-8226 leukemia 6.59% | OVCAR-8 ovarian 2.71% | OVCAR-4 ovarian -95.6% | IGROV1 ovarian -56.7% | OVCAR-3 ovarian -85.3% | NCI/ADR-RES ovarian 1.39% | T-47D breast -41.3% | MDA-MB-435 melanoma -79% | SW-620 colon -24.6% | MCF7 breast -35.4% | HCT-116 colon -36.2%
inactive: OVCAR-5 ovarian 73.5% | SK-OV-3 ovarian 83.9% | HS 578T breast 40.7% | BT-549 breast 63.9% | HCC-2998 colon 87.3% | KM12 colon 49.9%

C=CC(=O)NCc1cccc(Nc2ncc(Br)c(NCCCNC(=O)C3CCC3)n2)c1
active: SR leukemia 2.53% | RPMI-8226 leukemia -14.7% | OVCAR-8 ovarian 5.56% | OVCAR-4 ovarian -2% | SK-OV-3 ovarian -42% | IGROV1 ovarian 1.89% | OVCAR-3 ovarian -33.4% | HS 578T breast -14.1% | T-47D breast -12% | BT-549 breast -50.2% | MDA-MB-435 melanoma -51.4% | SW-620 colon 0.584% | MCF7 breast 1.62% | HCT-116 colon 4.93% | HCC-2998 colon -48.6% | KM12 colon 4.95%
inactive: OVCAR-5 ovarian 10.2% | NCI/ADR-RES ovarian 35.8%

COc1ccc(NC(=O)CSc2oc(-c3ccccc3)nc2S(=O)(=O)c2ccc(Cl)cc2)c(OC)c1
inactive: SR leukemia 65.2% | RPMI-8226 leukemia 49.9% | OVCAR-8 ovarian 34.3% | OVCAR-5 ovarian 107% | OVCAR-4 ovarian 64.6% | SK-OV-3 ovarian 83.2% | IGROV1 ovarian 93.5% | OVCAR-3 ovarian 75.3% | HS 578T breast 36.2% | NCI/ADR-RES ovarian 61.7% | T-47D breast 60.5% | BT-549 breast 61.7% | MDA-MB-435 melanoma 86.6% | SW-620 colon 81.7% | MCF7 breast 73.8% | HCT-116 colon 41.6% | HCC-2998 colon 83.5% | KM12 colon 71.9%

Cc1nc2ccccc2c(/C=C/c2ccc(Br)cc2)c1C(=O)/C=C/c1ccccc1
inactive: SR leukemia 13.6% | OVCAR-4 ovarian 12.5% | SK-OV-3 ovarian 49.4% | HS 578T breast 25.9% | T-47D breast 10.1% | BT-549 breast 21.7% | MCF7 breast 14%
active: RPMI-8226 leukemia -8.25% | OVCAR-8 ovarian 2.21% | OVCAR-5 ovarian -18% | IGROV1 ovarian -7.6% | OVCAR-3 ovarian -72.1% | NCI/ADR-RES ovarian -2.99% | MDA-MB-435 melanoma -47.3% | SW-620 colon 2.35% | HCT-116 colon -49.1% | HCC-2998 colon -41.4% | KM12 colon 7.65%

O=C(O)/C=C/c1cn(-c2ccccc2)nc1-c1ccc(F)cc1
inactive: SR leukemia 104% | RPMI-8226 leukemia 97.4% | OVCAR-8 ovarian 87.4% | OVCAR-5 ovarian 88.8% | OVCAR-4 ovarian 99.1% | SK-OV-3 ovarian 87.8% | IGROV1 ovarian 91.6% | OVCAR-3 ovarian 96% | HS 578T breast 83.4% | NCI/ADR-RES ovarian 90.4% | T-47D breast 93.9% | BT-549 breast 90.7% | MDA-MB-435 melanoma 105% | SW-620 colon 89.8% | MCF7 breast 84% | HCT-116 colon 82.5% | HCC-2998 colon 103% | KM12 colon 90.4%

CCN(CC)c1ccc(/C=N/NC(=O)c2ccccc2Nc2ccnc(C(F)(F)F)c2)c(O)c1
inactive: SR leukemia 65.1% | RPMI-8226 leukemia 26.5% | OVCAR-8 ovarian 35.1% | OVCAR-5 ovarian 57.3% | OVCAR-4 ovarian 33.1% | SK-OV-3 ovarian 19.9% | IGROV1 ovarian 47.5% | OVCAR-3 ovarian 36.7% | HS 578T breast 61.1% | NCI/ADR-RES ovarian 17.3% | T-47D breast 22.3% | BT-549 breast 38.5% | MDA-MB-435 melanoma 29.3% | SW-620 colon 37.3% | MCF7 breast 20.4% | HCT-116 colon 27.7% | HCC-2998 colon 76.7% | KM12 colon 31.4%

COc1ccc(Cn2cc3c(c2)-c2oncc2CC3)cc1
active: MDA-MB-435 melanoma -40.8%
inactive: SR leukemia 40.7% | RPMI-8226 leukemia 48.9% | OVCAR-8 ovarian 83.2% | OVCAR-5 ovarian 83.9% | OVCAR-4 ovarian 89.8% | SK-OV-3 ovarian 67.1% | IGROV1 ovarian 49.6% | OVCAR-3 ovarian 108% | HS 578T breast 70.9% | NCI/ADR-RES ovarian 33.7% | T-47D breast 51.6% | BT-549 breast 64.3% | SW-620 colon 27.2% | MCF7 breast 35.4% | HCT-116 colon 29.6% | HCC-2998 colon 68.1% | KM12 colon 52.3%

CCN1C(=O)N(CC)C2C1NN=c1s/c(=C\c3ccc([N+](=O)[O-])cc3)c(=O)n12 (stereo unspecified)
inactive: SR leukemia 19.9% | RPMI-8226 leukemia 24.3% | OVCAR-8 ovarian 15.3% | OVCAR-5 ovarian 35% | OVCAR-4 ovarian 47.7% | SK-OV-3 ovarian 42.8% | IGROV1 ovarian 22.6% | HS 578T breast 17.1% | T-47D breast 23.9% | BT-549 breast 32.7% | SW-620 colon 19.8% | HCC-2998 colon 11.4% | KM12 colon 19.6%
active: OVCAR-3 ovarian 7.68% | NCI/ADR-RES ovarian 9.89% | MDA-MB-435 melanoma -23.4% | MCF7 breast 7.6% | HCT-116 colon 7.31%

Cc1cc2c(c(C)n1)CN(C(=O)Nc1nc(-c3cncs3)ccc1N)C2
inactive: SR leukemia 95.3% | RPMI-8226 leukemia 93.7% | OVCAR-8 ovarian 92.3% | OVCAR-5 ovarian 103% | OVCAR-4 ovarian 96.7% | SK-OV-3 ovarian 89% | IGROV1 ovarian 92.6% | OVCAR-3 ovarian 103% | HS 578T breast 104% | NCI/ADR-RES ovarian 96.5% | T-47D breast 90.5% | BT-549 breast 105% | MDA-MB-435 melanoma 102% | SW-620 colon 107% | MCF7 breast 89.3% | HCT-116 colon 92.3% | HCC-2998 colon 107% | KM12 colon 95.8%

N#Cc1nn(-c2ccccn2)c(N)c1C#N
inactive: SR leukemia 86.2% | RPMI-8226 leukemia 110% | OVCAR-8 ovarian 106% | OVCAR-5 ovarian 97.5% | OVCAR-4 ovarian 105% | SK-OV-3 ovarian 91.5% | IGROV1 ovarian 108% | OVCAR-3 ovarian 114% | HS 578T breast 105% | NCI/ADR-RES ovarian 104% | T-47D breast 84.1% | BT-549 breast 98.3% | MDA-MB-435 melanoma 101% | SW-620 colon 115% | MCF7 breast 99.8% | HCT-116 colon 87.7% | HCC-2998 colon 106% | KM12 colon 101%

CCOC(=O)CC1CSC(N/N=C(/C)c2cccc(C(F)(F)F)c2)=N1 (stereo unspecified)
inactive: SR leukemia 99.6% | RPMI-8226 leukemia 111% | OVCAR-8 ovarian 102% | OVCAR-5 ovarian 105% | OVCAR-4 ovarian 94.1% | SK-OV-3 ovarian 96.1% | IGROV1 ovarian 94.5% | OVCAR-3 ovarian 105% | HS 578T breast 101% | NCI/ADR-RES ovarian 101% | T-47D breast 104% | BT-549 breast 85.6% | MDA-MB-435 melanoma 101% | SW-620 colon 104% | MCF7 breast 90.5% | HCT-116 colon 96.9% | HCC-2998 colon 101% | KM12 colon 97.7%

Cc1ccc(NC(=O)c2ccc(Nc3ncnc4c3cnn4-c3cccc(F)c3)cc2)cc1
inactive: SR leukemia 92.7% | RPMI-8226 leukemia 90.2% | OVCAR-8 ovarian 97.6% | OVCAR-5 ovarian 99.6% | OVCAR-4 ovarian 98.9% | SK-OV-3 ovarian 109% | IGROV1 ovarian 97.9% | OVCAR-3 ovarian 106% | HS 578T breast 96.6% | NCI/ADR-RES ovarian 98.8% | T-47D breast 92.6% | BT-549 breast 99.7% | MDA-MB-435 melanoma 100% | SW-620 colon 101% | MCF7 breast 96.5% | HCT-116 colon 101% | HCC-2998 colon 107% | KM12 colon 102%

O=C1c2c(c3c4cccnc4[nH]c3c3ccc4ccccc4c23)C(=O)N1O
inactive: SR leukemia 17.8% | RPMI-8226 leukemia 16% | OVCAR-8 ovarian 46% | OVCAR-5 ovarian 110% | OVCAR-4 ovarian 53.8% | SK-OV-3 ovarian 75.5% | IGROV1 ovarian 38% | OVCAR-3 ovarian 14.4% | HS 578T breast 70.9% | NCI/ADR-RES ovarian 94.3% | T-47D breast 40.7% | BT-549 breast 45% | MDA-MB-435 melanoma 47.9% | SW-620 colon 21.2% | MCF7 breast 20.8% | HCT-116 colon 26.5% | HCC-2998 colon 77.2% | KM12 colon 50.2%

C=C(C)[C@@H]1CC[C@]2(C#N)CC[C@]3(C)[C@H](CC[C@@H]4[C@@]5(C)CCCNC(C)(C)[C@@H]5CC[C@]43C)[C@@H]12
inactive: OVCAR-8 ovarian 82.7% | OVCAR-5 ovarian 88.6% | OVCAR-4 ovarian 72.4% | SK-OV-3 ovarian 118% | IGROV1 ovarian 46.4% | OVCAR-3 ovarian 70.1% | HS 578T breast 91.8% | NCI/ADR-RES ovarian 88.3% | T-47D breast 78.8% | BT-549 breast 96.1% | MDA-MB-435 melanoma 44.2% | MCF7 breast 20% | HCT-116 colon 41.6% | KM12 colon 41%
active: SR leukemia -26% | RPMI-8226 leukemia -18.6% | SW-620 colon 2.83% | HCC-2998 colon -40.2%

Nc1nc(N)c2c(n1)NC(c1cccc(Nc3ccnc4cc(C(F)(F)F)ccc34)c1)CC(c1ccc(Cl)cc1)=N2 (stereo unspecified)
active: SR leukemia 3.26% | RPMI-8226 leukemia -1.21% | MDA-MB-435 melanoma -24.8%
inactive: OVCAR-8 ovarian 62.4% | OVCAR-5 ovarian 105% | OVCAR-4 ovarian 60.1% | SK-OV-3 ovarian 64.9% | IGROV1 ovarian 52.9% | OVCAR-3 ovarian 26.6% | HS 578T breast 62.1% | NCI/ADR-RES ovarian 54.4% | T-47D breast 73.7% | BT-549 breast 114% | SW-620 colon 25.6% | MCF7 breast 16.1% | HCT-116 colon 15.1% | HCC-2998 colon 51.8% | KM12 colon 21.3%
